# Source: PubChem BioAssay (EPA / NIEHS)
# Records with an inconclusive call do not appear. Calls of active or inactive are those of the source. Rule for the calls: active = hit-call score of the fitted dose curve at least 0.9, where 1 is the maximum; inconclusive = response in the unintended direction; inactive = score below 0.9.
# Target: Estrogen receptor (Homo sapiens) + Estrogen receptor beta (Homo sapiens) (UniProt P03372+Q92731)
# Experiment: OT_ER_ERaERb_0480: Odyssey Thera (OT) 8-hour HEK293T Protein-Complementation Assay for Estrogen Receptor-alpha/-beta Heterodimer (AID 2283352)
# Method in brief: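 HEK293T protein-fragment complementation assay of ER-alpha/ER-beta LBD heterodimerisation, read 8 h after dosing. Mean nuclear/cytoplasmic fluorescence intensity measured by laser scanning cytometry; gain of signal fitted relative to DMSO.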
# Estrogen receptor (Homo sapiens) + Estrogen receptor beta (Homo sapiens), sequence (P03372 whole entry, looked up): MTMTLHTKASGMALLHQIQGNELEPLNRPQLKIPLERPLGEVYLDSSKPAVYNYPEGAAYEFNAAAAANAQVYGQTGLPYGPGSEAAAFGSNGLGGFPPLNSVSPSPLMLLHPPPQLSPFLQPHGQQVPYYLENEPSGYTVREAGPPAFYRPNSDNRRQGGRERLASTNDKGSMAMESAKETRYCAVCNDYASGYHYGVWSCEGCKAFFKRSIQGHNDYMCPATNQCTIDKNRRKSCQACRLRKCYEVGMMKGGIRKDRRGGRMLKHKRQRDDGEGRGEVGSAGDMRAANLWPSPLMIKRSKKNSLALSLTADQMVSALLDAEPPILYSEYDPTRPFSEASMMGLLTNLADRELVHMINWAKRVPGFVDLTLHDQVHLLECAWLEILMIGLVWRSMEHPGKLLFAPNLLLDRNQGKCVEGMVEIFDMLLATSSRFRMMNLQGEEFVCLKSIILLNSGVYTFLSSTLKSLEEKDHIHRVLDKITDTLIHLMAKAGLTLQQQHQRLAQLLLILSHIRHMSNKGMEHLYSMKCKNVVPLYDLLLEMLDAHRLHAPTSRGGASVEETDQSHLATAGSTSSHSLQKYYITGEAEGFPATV
# Estrogen receptor (Homo sapiens) + Estrogen receptor beta (Homo sapiens), sequence (Q92731 whole entry, looked up): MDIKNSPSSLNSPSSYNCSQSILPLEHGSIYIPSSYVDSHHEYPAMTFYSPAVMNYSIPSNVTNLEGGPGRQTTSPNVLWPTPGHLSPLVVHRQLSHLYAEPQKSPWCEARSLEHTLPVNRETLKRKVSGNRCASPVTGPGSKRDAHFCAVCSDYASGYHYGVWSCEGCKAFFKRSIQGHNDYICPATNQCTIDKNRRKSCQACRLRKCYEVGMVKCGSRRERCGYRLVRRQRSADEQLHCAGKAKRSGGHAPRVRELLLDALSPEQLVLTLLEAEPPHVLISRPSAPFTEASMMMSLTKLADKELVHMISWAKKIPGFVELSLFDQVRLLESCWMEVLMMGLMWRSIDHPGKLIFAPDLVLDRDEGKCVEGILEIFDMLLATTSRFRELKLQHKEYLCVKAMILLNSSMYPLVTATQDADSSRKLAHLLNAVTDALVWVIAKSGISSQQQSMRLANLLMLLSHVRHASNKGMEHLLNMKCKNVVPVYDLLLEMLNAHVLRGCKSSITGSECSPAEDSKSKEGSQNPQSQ
Compound,outcome,AC50
Cn1c([N+](=O)[O-])cnc1COC(N)=O,inactive,
O=C(c1ccccc1)C1CCC1,inactive,
COC(=O)c1c(C)cc(O)c(C)c1O,,50.4 µM (active)
c1c[nH]cn1,inactive,
CC(C)c1ccc2cc(C(C)C)ccc2c1,inactive,
CC/C=C\C/C=C\C/C=C\CCCCCCCC(=O)O,inactive,
CC(C)(C)c1ccc(-c2ccc(C(C)(C)C)cc2)cc1,inactive,
CC(C)=CCC[C@H](C)CCO,inactive,
CCCc1ccc(OC)cc1,inactive,
CC(=O)[C@H]1[C@H](C#N)C[C@H]2[C@@H]3CC=C4C[C@@H](O)CC[C@]4(C)[C@H]3CC[C@@]21C,inactive,
O=c1cc(-c2ccccc2)oc2ccccc12,inactive,
Cc1cc(C)c(C(=O)O)c(C)c1,inactive,
CN(C)c1ccc(C(=N)c2ccc(N(C)C)cc2)cc1,inactive,
CCOC(=O)Cc1cccc2ccccc12,,61.7 µM (active)
CC1=CC[C@H]2C[C@@H]1C2(C)C,inactive,
O=S(=O)(O)c1ccccc1C=Cc1ccc(-c2ccc(C=Cc3ccccc3S(=O)(=O)O)cc2)cc1,inactive,
CCCCCCCCCCCCCOP(=O)(O)O,inactive,
CCCCCCCOC(=O)CCC,inactive,

Compound,outcome,AC50
CCCCC/C=C\C/C=C\CCCCCCCC(=O)OC,inactive,
CNC(=S)NN,inactive,
CC1=NN(c2cc(S(=O)(=O)O)ccc2Cl)C(=O)C1N=Nc1ccccc1 (stereo not given),inactive,
OC1CCCC1,inactive,
CC(C)(C)c1ccc(N)cc1,inactive,
C=C1C2CCC(C2)C1(C)C (stereo not given),inactive,
CO[Si](OC)(OC)c1ccccc1,inactive,
CC(C)(C)c1ccc(OC(=O)c2ccccc2O)cc1,,58.9 µM (active)
O=C(C=Cc1ccccc1)OCc1ccccc1,inactive,
O=C1CCCC1,inactive,
Cc1ccc(C(C)c2ccc(C)c(C)c2)cc1C,,58 µM (active)
CC=C1CC2C=CC1C2 (stereo not given),inactive,
O=C(O)CCCC[C@@H]1SC[C@@H]2NC(=O)N[C@@H]21,inactive,
Oc1ccc(Cl)cc1Cc1cc(Cl)ccc1O,,11.9 µM (active)
Cc1ccc(N/N=c2\c(=O)cc/c(=N/Nc3ccc(S(=O)(=O)O)cc3)c2=O)c(C)c1,inactive,
O=S1(=O)OC(c2ccc(O)cc2)(c2ccc(O)cc2)c2ccccc21,inactive,
C=CC(=O)NC(C)(C)CS(=O)(=O)O,inactive,
